# In PubChem BioAssay AID602440 (Sanford-Burnham Center for Chemical Genomics, 2012):
# Among all 360,000 compounds or so, about 2,300 (0.64%) were called active. What follows is part of a selection rich in actives, with near analogues and random picks from the rest. Values without a mark were called inactive. Cut-off read from the data, not from the text of the source: active = inhibition mostly above about 40% (no sharp cut-off); inactive = mostly below about 27%.
# Target: Sentrin-specific protease 8 (Homo sapiens) (UniProt Q96LD8)
# Assay: blockers of SENP8 deneddylase activity – biochemical, fluorescence, Nedd8 protein substrate, uHTS, primary screen (AID 602440)
# Conditions: recombinant SENP8, Nedd8 substrate fluorescence; at 20 µM; active compounds read high
# Sentrin-specific protease 8 (Homo sapiens), sequence (Q96LD8 whole entry, looked up): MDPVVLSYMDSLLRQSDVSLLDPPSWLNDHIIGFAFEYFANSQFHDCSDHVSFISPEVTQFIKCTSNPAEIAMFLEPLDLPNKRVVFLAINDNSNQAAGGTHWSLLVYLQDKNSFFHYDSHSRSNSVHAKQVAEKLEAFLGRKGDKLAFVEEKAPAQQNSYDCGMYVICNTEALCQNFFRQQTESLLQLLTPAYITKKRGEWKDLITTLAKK
row,Structure (SMILES),inhibition
1,CCN(CC)S(=O)(=O)c1ccc(N2CCOCC2)c(NC(=O)C2CSC3(C)CCC(=O)N23)c1 (stereo not given),-11.2%
2,CCOC(=O)c1ccc(N2C(=O)CC(N3CCN(C(=O)c4ccccc4)CC3)C2=O)cc1 (stereo not given),2.8%
3,CCOC(=O)C/C(C)=N\Nc1ccc([N+](=O)[O-])cc1[N+](=O)[O-],23.3%
4,Cc1cc(C)nc(SCc2nnc(SCC(=O)OC3CCCCC3)o2)n1,6.5%
5,Cc1ccc(NC(=O)CCN2C(=O)c3ccccc3C2=O)cc1C,14.4%
6,CCCCn1c(N)c(N(CC(C)C)C(=O)c2ccc(-n3c(C)ccc3C)cc2)c(=O)[nH]c1=O,1.8%
7,O=C(NCCCc1ccccc1)C1CCC(CNc2c(N3CCCCC3)c(=O)c2=O)CC1 (stereo not given),23.4%
8,CCOc1cc(/C=N/NC(=O)c2ccncc2)cc(Br)c1O,19.2%
9,COc1ccc([C@H]2N[C@]3(CCCN(Cc4ccco4)C3=O)[C@H]3C(=O)N(C)C(=O)[C@@H]23)cc1,-14%
10,CCC(C)NC(=O)c1ccc(NC(=O)CC2SC(N3CCCCC3)=NC2=O)cc1 (stereo not given),0.4%
11,CN(C)C(=O)c1cccc(-c2cnc3c(NC=O)cc(-c4ccc(C(=O)N5CCOCC5)cc4)cn23)c1,-177%
12,N#Cc1c(N)nc2c3c(sc(=N)c2c1N)NC(=O)CC3c1ccccc1Cl (stereo not given),-174%
13,COc1cccc(N2C(=O)CC(N3CCc4ccccc4C3)C2=O)c1 (stereo not given),11.5%
14,COc1ccc(C(=O)N2CCC(C(=O)Nc3cccc(C)c3)CC2)cc1OC,9.3%
15,CCOC(=O)N1CCN(C(=O)C[C@@H]2C[C@@]3(C(=O)OC)CC(C)(C)CC=C3N(Cc3ccco3)C2=O)CC1,26.3%
16,CN(C)c1ccc(Nc2c3c4c(cccc4n(C)c2=O)C(=O)c2ccccc2-3)cc1,52.7% (active)
17,CC1CCN(c2ccc3c(c2)S(=O)(=O)c2cc(C(=O)O)ccc2C3=O)CC1,-15.6%
18,CCOC(=O)c1c(CC(C)C)csc1/N=C/C1=C(O)CCCC1=O,-55.6%
19,Cc1ccc(C(=O)N/C(=C/c2ccc(-c3cccc([N+](=O)[O-])c3)o2)C(=O)NCCCN(C)C)cc1,51.7% (active)
20,O=C(Nc1ccc2c(c1)[C@@H]1C[C@@H](CC(=O)N3CCCCC3)O[C@@H](CO)[C@@H]1O2)NC1CCCCC1,15.5%
21,Cc1ccc(NS(=O)(=O)c2ccc(N/N=C/c3ccccc3OCC(=O)O)c([N+](=O)[O-])c2)c(C)c1,49.7% (active)
22,C=CCOc1ccc(C(=O)Nc2ccccc2C(=O)N2CCCC2)cc1,0.4%
23,CC(=O)N1C(=O)/C(=C2\SC(=S)N(NC(=O)c3ccc(O)cc3)C2=O)c2ccccc21,53.5% (active)
24,O=C(NCc1ccccc1)C(=O)NCC1OCCN1S(=O)(=O)c1ccc(Br)cc1 (stereo not given),0.6%
25,Cc1nn(Cc2ccc(Cl)cc2)c(Cl)c1/C=N/NC(=O)CNc1ccccc1F,7.1%
26,COc1cccc(N(Cc2nnc3n2CCCCC3)C(=O)Nc2ccccc2F)c1,9.7%
27,COC(=O)C1=C(C(=O)OC)[C@@H]2N(C)c3ccccc3[C@@]23C[C@@H](C(=O)OC)N(C(=O)c2ccco2)C3=N1,3.7%
28,COC(=O)c1ccccc1NC(=O)C1CCN(C(=O)N2CCOc3ccccc32)CC1,-37.2%

row,Structure (SMILES),inhibition
1,CC(C)N(C(=O)Cn1cc(S(=O)(=O)CC(=O)N2CCOCC2)c2ccccc21)C(C)C,5.7%
2,O=C(CN1CCN(c2cccc(Cl)c2)CC1)Nc1ccc(S(=O)(=O)N2CCOCC2)cc1,15%
3,CCn1c(O)c(N=NC(=O)c2cccc(S(=O)(=O)N3CCCCC3)c2)c2ccccc21,28%
4,C[C@@H](O)c1nc2ccccc2n1N,19%
5,O=C(NC1=CC(=O)c2ccccc2C1=O)c1ccccc1,44.7% (active)
6,Cc1cccc2nc(CNc3ccc(F)cc3)cn12,-86.7%
7,Cn1c2ccc(F)cc2c2nnc(NN)nc21,49.2% (active)
8,C[C@H](NC(=O)c1ccccc1Cl)C(=O)OCC(=O)N1CCN(c2ccccc2)CC1,12.8%
9,CCN(CC(=O)NC1CCS(=O)(=O)C1)S(=O)(=O)c1ccccc1 (stereo not given),3.6%
10,COc1ccc(C(=O)NC(=S)N2CCCCC2c2cccnc2)cc1OC (stereo not given),8.4%
11,O=C(Nc1ccc(C(=O)NCc2ccccc2Cl)cc1)C1=CSCCO1,-35.3%
12,Cc1ccc(NC(=S)N(CCN(C)C)Cc2cccs2)cc1C,19.3%
13,CCOC(=O)C(=O)Nc1nc(-c2ccccc2)c(CC)s1,16.8%
14,CCN1C(=O)[C@@H]2[C@@H](c3ccc(-c4ccccc4)cc3)N3CCCC[C@@]3(C(=O)OC)[C@@H]2C1=O,3.1%
15,COc1ccccc1C(=O)NC(=S)Nc1ccc(N2CCOCC2)cc1,14.8%
16,O=C1C=C(NS(=O)(=O)c2ccccc2)C(=O)c2ccccc21,51.3% (active)
17,COc1ccc(/C=C2/C(=O)N(c3ccccc3)N=C2C)c(OC)c1,53.8% (active)
18,COC(=O)CN1C(=O)C(C)(C)Oc2ccc(C(=O)Nc3cccc(OC)c3)cc21,1.3%
19,O=[N+]([O-])c1ccc(N2CCN(c3ccc(O)cc3)CC2)c(Cl)c1,26.5%
20,COC(=O)[C@]12CCCCC=C1N(Cc1ccc3c(c1)OCO3)C(=O)[C@H](CC(=O)NCc1cccs1)C2,19.5%
21,C=CCOc1ccc(/C=C2\SC(=S)N(CCC(=O)O)C2=O)cc1,40.8% (active)
22,COc1ccc(C2=NOC(C(=O)NCc3ccco3)C2)cc1OC (stereo not given),7.1%
23,O=C(Nc1cc2c3c(c1)C1CCCC1CN3CC1CCCC21)c1ccc([N+](=O)[O-])cc1 (stereo not given),40.6% (active)
24,O=C(CCNC(=O)c1ccc([N+](=O)[O-])cc1)NC1CCCCC1,15.8%
25,Cc1cccc(N2CC(C(=O)Nc3ccccc3N3CCCC3)CC2=O)c1C (stereo not given),14.3%
26,O=C(NC1CC1)C1=C[C@H](c2coc3ccccc3c2=O)C[C@H](OCCCCO)O1,-5%
27,CC1(C)Cc2cccc(OCC(N)=O)c2O1,20.9%
